Where “and” joins values, the source holds several entries; their conditions need not be identical. Equal values may be shown once. Records with an inconclusive call do not appear. Calls of active or inactive are those of the source. Unless noted, the call rests on the fitted dose curve; in most records, active means well fitted curve in the direction sought with a large enough effect in the repeat runs; inconclusive means weak or mixed curves; inactive means no such curve, though single readings can be large; an effect the other way counts as inactive or inconclusive.
Tests used:
[1] = qHTS assay to identify small molecule that activate the aryl hydrocarbon receptor (AhR) signaling pathway - cell viability counter screen (AID 743086);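 further: HepG2 liver cells carrying the AhR DRE luciferase reporter; series mostly up to about 70 µM; nearly all actives have a fitted effect of over 45% in size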
Method in brief: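 Cytotoxicity counter screen: CellTiter-Fluor signal (30 min, 37 C) in 4000 HepG2 cells/well carrying the DRE-luciferase reporter, following 24 h compound exposure at 37 C.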

[2] = qHTS assay to identify small molecule antagonists of the peroxisome proliferator-activated receptor gamma (PPARg) signaling pathway - cell viability counter screen (AID 743194); further: nearly all actives have a fitted effect of over 55% in size
Method in brief: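 Viability was measured as CellTiter-Glo luminescence in GeneBLAzer PPARg UAS-bla HEK293H cells. These cells had been exposed 17 h at 37 C to compounds together with rosiglitazone at 50 nM final, with the beta-lactamase readout taken in the same wells.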

[3] = qHTS assay for small molecule agonists of the antioxidant response element (ARE) signaling pathway (AID 743202; active means well fitted activation curve with a large enough effect in the signal ratio in the repeat runs, not every such curve was filed as active; the % refers to the signal ratio; further: potency means the concentration at half of the fitted maximal effect)
Method in brief: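 An ARE-responsive beta-lactamase gene stably integrated in HepG2 cells serves as reporter. After 5 h plating and 16 h compound incubation at 37 C, fluorescence of the B/G FRET substrate was measured.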

[4] = qHTS assay for small molecule agonists of the antioxidant response element (ARE) signaling pathway - cell viability counter screen (AID 743203; calls by dose curve; further: nearly all actives have a fitted effect of over 55% in size)
Method in brief: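 ARE-bla HepG2 cells were plated, rested 5 h at 37C/5% CO2, then exposed to compounds in DMSO for 16 h. Viability was read as CellTiter-Glo luminescence after 30 min at room temperature, in the same wells as the ARE screen.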

[5] = qHTS assay for small molecule activators of the heat shock response signaling pathway - cell viability counter screen (AID 743209); further: nearly all actives have a fitted effect of over 50% in size; further: potency means the concentration at half of the fitted maximal effect
Method in brief: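 HSE-bla HeLa cells plated overnight, then exposed to Tox21 compounds (23 nL in DMSO) for 5 h at 37 C. After the bla reporter read, CellTiter-Glo was added in the same wells and luminescence read after 30 min at room temperature.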

[6] = qHTS assay for small molecule activators of the heat shock response signaling pathway (AID 743210; active means well fitted activation curve with a large enough effect in the signal ratio in the repeat runs, with a control signal flat, not every such curve was filed as active; the % refers to the signal ratio;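 further: HeLa cells with beta-lactamase reporter driven by heat shock elements; series mostly up to about 63 µM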)
Method in brief: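 In HSE-bla HeLa cells, 5 h compound incubation (37 C) precedes addition of LiveBLAzer B/G substrate; after 2.5 h at room temperature, fluorescence intensity indicates reporter induction.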

[7] = qHTS assay to identify small molecule agonists of the peroxisome proliferator-activated receptor delta (PPARd) signaling pathway - cell viability counter screen (AID 743211); further: nearly all actives have a fitted effect of over 55% in size; further: potency means the concentration at half of the fitted maximal effect
Method in brief: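 Tox21 library compounds, delivered in DMSO, were incubated 17 h with PPARd-bla HEK293H cells; cytotoxicity was taken from CellTiter-Glo luminescence read 30 min after reagent addition.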

[8] = qHTS assay to identify small molecule antagonists of the peroxisome proliferator-activated receptor delta (PPARd) signaling pathway - cell viability counter screen (AID 743213); further: nearly all actives have a fitted effect of over 50% in size; further: potency means the concentration at half of the fitted maximal effect
Method in brief: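 HEK293H PPARd UAS-bla cells, 5 h pre-incubation, compound + L165041 300 nM final, 17 h 37 C; B/G FRET substrate 2 h RT; then CellTiter-Glo 30 min RT, luminescence.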

[9] = molecular target: Bile acid receptor (Homo sapiens) (UniProt Q96RI1); test: qHTS assay to identify small molecule antagonists of the farnesoid-X-receptor (FXR) signaling pathway (AID 743217; active means well fitted inhibition curve with a large enough effect in the signal ratio in the repeat runs, not every such curve was filed as active; the % refers to the signal ratio)
Method in brief: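 FXR-UAS-bla HEK 293T cells (beta-lactamase reporter) given compound plus chenodeoxycholic acid (50 uM final), 16 h at 37C. LiveBLAzer B/G FRET substrate added for 2 h at room temperature; fluorescence read.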

[10] = qHTS assay to identify small molecule agonists of the farnesoid-X-receptor (FXR) signaling pathway - cell viability counter screen (AID 743218); further: nearly all actives have a fitted effect of over 45% in size; further: potency means the concentration at half of the fitted maximal effect
Method in brief: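 FXR-UAS-bla HEK 293T cells exposed to compounds for 16 h at 37C. Cytotoxicity read in the same wells by CellTiter-Glo luminescence after 30 min at room temperature, following the beta-lactamase FRET read.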

[11] = molecular target: Bile acid receptor (Homo sapiens) (UniProt Q96RI1); test: qHTS assay to identify small molecule agonists of the farnesoid-X-receptor (FXR) signaling pathway (AID 743220; active means well fitted activation curve with a large enough effect in the signal ratio in the repeat runs, not every such curve was filed as active; the % refers to the signal ratio)
Method in brief: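 Beta-lactamase reporter under UAS control in GeneBLAzer FXR HEK 293T cells (5000/well) measured with LiveBLAzer FRET substrate after 2 h at room temperature. Compound exposure lasted 16 h at 37C.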

[12] = qHTS assay to identify small molecule antagonists of the farnesoid-X-receptor (FXR) signaling pathway - cell viability counter screen (AID 743221; active means well fitted cell-killing curve with a large enough effect in the repeat runs, not every such curve was filed as active; further: nearly all actives have a fitted effect of over 50% in size)
Method in brief: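 Cytotoxicity is taken from ATP luminescence (CellTiter-Glo, 30 min, room temperature) in FXR-bla HEK 293T cells previously incubated 16 h at 37 C with compound and chenodeoxycholic acid at 50 uM final.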

[13] = molecular target: Vitamin D3 receptor (Homo sapiens) (UniProt P11473); test: qHTS assay to identify small molecule agonists of the vitamin D receptor (VDR) signaling pathway (AID 743222; calls by dose curve)
Method in brief: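 VDR-bla cells plated 4 h at 37 C, then exposed to compounds for 16 h at 37 C. Beta-lactamase reporter activity measured by fluorescence after 2 h room-temperature loading with LiveBLAzer B/G FRET substrate.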

[14] = qHTS assay to identify small molecule agonists of the vitamin D receptor (VDR) signaling pathway - cell viability counter screen (AID 743224); further: series mostly up to about 63 µM; nearly all actives have a fitted effect of over 50% in size
Method in brief: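 VDR-bla cells, 4 h after plating, exposed to compounds for 16 h at 37C; viability then read in the same wells as CellTiter-Glo luminescence after 30 min at room temperature, following the bla FRET read.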

[15] = molecular target: Vitamin D3 receptor (Homo sapiens) (UniProt P11473); test: qHTS assay to identify small molecule antagonists of the vitamin D receptor (VDR) signaling pathway (AID 743223; active means well fitted inhibition curve with a large enough effect in the signal ratio in the repeat runs, not every such curve was filed as active; the % refers to the signal ratio)
Method in brief: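 Quantitative HTS in VDR-bla reporter cells stimulated with 1alpha,25-dihydroxyvitamin D3, 3 nM final. Compound exposure 16 h, 37C, 5% CO2. Read-out: beta-lactamase FRET substrate fluorescence, 2 h RT.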

[16] = molecular target: Peroxisome proliferator-activated receptor gamma (Homo sapiens) (UniProt P37231); test: qHTS assay to identify small molecule agonists of the peroxisome proliferator-activated receptor gamma (PPARg) signaling pathway (AID 743094; active means well fitted activation curve with a large enough effect in the signal ratio in the repeat runs, not every such curve was filed as active; the % refers to the signal ratio)
Method in brief: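 GeneBLAzer PPARg UAS-bla HEK293H cells were plated, rested 5 h, then exposed to compounds for 17 h at 37C. Beta-lactamase activity was read by LiveBLAzer B/G FRET substrate fluorescence after 1 h at room temperature.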

[17] = molecular target: Peroxisome proliferator-activated receptor delta (Homo sapiens) (UniProt Q03181); test: qHTS assay to identify small molecule agonists of the peroxisome proliferator-activated receptor delta (PPARd) signaling pathway (AID 743212; calls by dose curve)
Method in brief: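 HEK293H UAS-bla reporter cells, human PPARd system; compounds delivered in DMSO after 5 h plating, then at 37 C. Beta-lactamase FRET read, 2 h RT substrate step.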

[18] = molecular target: Peroxisome proliferator-activated receptor gamma (Homo sapiens) (UniProt P37231); test: qHTS assay to identify small molecule antagonists of the peroxisome proliferator-activated receptor gamma (PPARg) signaling pathway (AID 743191; calls by dose curve; further: series mostly up to about 63 µM; nearly all actives have a fitted effect of over 30% in size)
Method in brief: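 Beta-lactamase reporter under UAS control in HEK293H PPARg-bla cells; compound treatment 17 h at 37C. Read-out: fluorescence intensity after 1 h room-temperature incubation with LiveBLAzer B/G FRET substrate.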

[19] = molecular target: Peroxisome proliferator-activated receptor delta (Homo sapiens) (UniProt Q03181); test: qHTS assay to identify small molecule antagonists of the peroxisome proliferator-activated receptor delta (PPARd) signaling pathway (AID 743215; active means well fitted inhibition curve with a large enough effect in the signal ratio in the repeat runs, not every such curve was filed as active; the % refers to the signal ratio;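 further: cells stimulated with agonist L165041 at 300 nM final during compound exposure; series mostly up to about 62 µM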)
Method in brief: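 PPARd-bla HEK293H cells (UAS-bla reporter) preincubated 5 h, then given compound plus 300 nM final L165041 agonist for 17 h at 37 C. Beta-lactamase activity read by LiveBLAzer B/G FRET substrate fluorescence after 2 h at room temperature.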

[20] = molecular target: Aryl hydrocarbon receptor (Homo sapiens) (UniProt P35869); test: qHTS assay to identify small molecule that activate the aryl hydrocarbon receptor (AhR) signaling pathway (AID 743085);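 further: HG2L7.5c1 human HepG2 liver cells with stably integrated DRE-driven firefly reporter; series mostly up to about 70 µM; nearly all actives have a fitted effect of over 15% in size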
Method in brief: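 A multiplexed format paired cell viability (CellTiter-Fluor fluorescence) with AhR-dependent luciferase output (ONE-Glo luminescence) in the same wells of HepG2 DRE-luc cells after 24 h compound exposure at 37C.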
On the % scale 0 is the no-effect control and ±100 the full control effect.

Chain of Vitamin D3 receptor (Homo sapiens) (P11473 whole entry, looked up): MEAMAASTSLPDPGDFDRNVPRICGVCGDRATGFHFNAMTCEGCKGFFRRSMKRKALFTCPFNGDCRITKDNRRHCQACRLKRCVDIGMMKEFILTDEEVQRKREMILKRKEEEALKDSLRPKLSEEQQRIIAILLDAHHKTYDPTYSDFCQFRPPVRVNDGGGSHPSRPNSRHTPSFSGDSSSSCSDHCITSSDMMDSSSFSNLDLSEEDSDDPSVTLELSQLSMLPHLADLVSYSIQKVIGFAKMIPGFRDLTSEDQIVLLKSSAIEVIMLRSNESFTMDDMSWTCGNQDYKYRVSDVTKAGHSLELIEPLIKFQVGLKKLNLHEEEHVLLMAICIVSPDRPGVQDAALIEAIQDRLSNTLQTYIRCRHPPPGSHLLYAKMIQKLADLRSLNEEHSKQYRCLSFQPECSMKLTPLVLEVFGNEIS
Chain of Peroxisome proliferator-activated receptor delta (Homo sapiens) (Q03181 whole entry, looked up): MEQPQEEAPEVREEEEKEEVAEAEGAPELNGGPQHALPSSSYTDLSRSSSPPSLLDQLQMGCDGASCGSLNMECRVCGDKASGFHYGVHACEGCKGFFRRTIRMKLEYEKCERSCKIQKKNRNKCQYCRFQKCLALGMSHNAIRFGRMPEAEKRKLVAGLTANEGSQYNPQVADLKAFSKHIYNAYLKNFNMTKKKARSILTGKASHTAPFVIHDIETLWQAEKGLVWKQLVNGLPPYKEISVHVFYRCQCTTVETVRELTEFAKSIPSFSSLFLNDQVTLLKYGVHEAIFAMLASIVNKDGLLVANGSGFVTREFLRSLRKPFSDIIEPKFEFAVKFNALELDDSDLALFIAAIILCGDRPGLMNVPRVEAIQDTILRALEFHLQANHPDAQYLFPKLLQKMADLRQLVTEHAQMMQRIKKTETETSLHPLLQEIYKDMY
Chain of Bile acid receptor (Homo sapiens) (Q96RI1 whole entry, looked up): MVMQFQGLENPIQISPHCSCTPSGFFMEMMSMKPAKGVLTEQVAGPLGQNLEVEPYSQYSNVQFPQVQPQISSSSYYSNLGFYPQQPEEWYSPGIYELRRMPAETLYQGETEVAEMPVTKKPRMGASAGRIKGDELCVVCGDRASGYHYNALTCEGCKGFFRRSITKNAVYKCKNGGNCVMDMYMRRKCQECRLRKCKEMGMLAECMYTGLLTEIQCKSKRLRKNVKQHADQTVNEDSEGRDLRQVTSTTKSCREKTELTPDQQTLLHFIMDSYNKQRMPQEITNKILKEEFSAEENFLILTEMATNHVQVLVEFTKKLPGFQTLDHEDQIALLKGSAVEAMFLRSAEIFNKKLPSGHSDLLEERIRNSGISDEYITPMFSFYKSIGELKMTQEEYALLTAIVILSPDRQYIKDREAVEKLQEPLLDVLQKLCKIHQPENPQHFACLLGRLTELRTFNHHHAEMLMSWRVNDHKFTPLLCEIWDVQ
Chain of Peroxisome proliferator-activated receptor gamma (Homo sapiens) (P37231 whole entry, looked up): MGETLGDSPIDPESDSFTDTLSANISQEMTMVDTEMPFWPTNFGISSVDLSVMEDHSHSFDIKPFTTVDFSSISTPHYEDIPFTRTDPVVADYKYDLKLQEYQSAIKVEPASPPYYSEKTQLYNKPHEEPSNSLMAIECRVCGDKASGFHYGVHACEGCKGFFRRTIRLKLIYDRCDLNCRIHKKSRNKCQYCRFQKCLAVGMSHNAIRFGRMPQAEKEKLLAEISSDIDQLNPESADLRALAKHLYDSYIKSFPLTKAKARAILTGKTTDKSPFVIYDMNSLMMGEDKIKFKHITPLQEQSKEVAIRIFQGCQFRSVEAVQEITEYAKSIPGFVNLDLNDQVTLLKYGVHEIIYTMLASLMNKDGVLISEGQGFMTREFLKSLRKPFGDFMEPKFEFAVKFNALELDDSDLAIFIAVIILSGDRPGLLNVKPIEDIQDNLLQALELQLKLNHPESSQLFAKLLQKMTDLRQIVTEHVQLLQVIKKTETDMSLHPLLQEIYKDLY
Chain of Aryl hydrocarbon receptor (Homo sapiens) (P35869 whole entry, looked up): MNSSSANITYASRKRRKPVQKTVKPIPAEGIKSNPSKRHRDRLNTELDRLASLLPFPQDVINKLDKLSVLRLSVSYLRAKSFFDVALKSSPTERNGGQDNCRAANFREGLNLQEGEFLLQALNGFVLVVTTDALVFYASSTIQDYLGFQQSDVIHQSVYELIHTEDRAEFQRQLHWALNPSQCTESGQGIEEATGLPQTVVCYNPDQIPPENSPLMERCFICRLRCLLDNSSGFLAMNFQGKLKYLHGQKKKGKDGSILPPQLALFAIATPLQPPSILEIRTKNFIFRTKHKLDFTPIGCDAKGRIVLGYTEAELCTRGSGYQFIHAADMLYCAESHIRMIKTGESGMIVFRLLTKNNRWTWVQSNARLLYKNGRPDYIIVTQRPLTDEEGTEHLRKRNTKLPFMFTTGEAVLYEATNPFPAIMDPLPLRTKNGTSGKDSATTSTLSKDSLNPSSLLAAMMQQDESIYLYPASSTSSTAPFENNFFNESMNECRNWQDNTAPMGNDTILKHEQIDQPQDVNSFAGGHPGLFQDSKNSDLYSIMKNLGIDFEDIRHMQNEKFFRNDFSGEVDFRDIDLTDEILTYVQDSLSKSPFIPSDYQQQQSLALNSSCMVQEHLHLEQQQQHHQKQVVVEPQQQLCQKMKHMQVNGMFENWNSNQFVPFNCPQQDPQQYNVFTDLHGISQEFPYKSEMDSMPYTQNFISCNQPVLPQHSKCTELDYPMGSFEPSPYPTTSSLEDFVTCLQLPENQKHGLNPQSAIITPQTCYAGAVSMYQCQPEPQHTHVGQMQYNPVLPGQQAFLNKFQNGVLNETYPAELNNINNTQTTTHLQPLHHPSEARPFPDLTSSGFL

CCC(C)O (configuration not stated)
inactive: Potency [1] | Potency [2] | Potency [3] | Potency [4] | Potency [5] | Potency [6] | Potency [7] | Potency [8] | Potency [9] | Potency [10] | Potency [11] | Potency [12] | Potency [13] | Potency [14]

CN(C)c1ccc(/C=C/c2ccc([N+](=O)[O-])cc2)cc1
inactive: viability change, negative = cytotoxic [1] 24.5% [at 8.47 µM] | activity change, negative = cytotoxicity [2] 9.25% [at 5.95 µM] | activation [3] -18.5% [at 8.36 µM] | activity change, negative = cytotoxicity [5] -1.13% [at 5.95 µM] | activation [6] 0.443% [at 5.95 µM] | viability change, negative = cytotoxic [10] -8.77% [at 5.95 µM] | activation [11] -3.79% [at 5.95 µM] | activity change, negative = cytotoxicity [12] -0.888% [at 5.95 µM] | activity change, negative = inhibition [15] -22.2% [at 6.95 µM] | activity change, negative = cytotoxicity [14] -5.5% [at 5.95 µM]

C[N+]1(C)CCC(OC(=O)C(O)(c2ccccc2)C2CCCC2)C1 (configuration not stated)
inactive: Potency [1] | Potency [16] | Potency [2] | Potency [4] | Potency [5] | Potency [6] | Potency [7] | Potency [17] | Potency [8] | Potency [10] | Potency [12] | Potency [13] | outcome [15] | Potency [14]

CCN(CC)CCOC(=O)C(c1ccccc1)C1CCCCC1 (configuration not stated)
inactive: Potency [1] | Potency [16] | Potency [18] | Potency [3] | Potency [4] | Potency [19] | Potency [12] | Potency [13] | outcome [15] | Potency [14]

CCC(C)(C)CC
active: Potency [8] 51.3 µM
inactive: Potency [1] | Potency [2] | Potency [3] | Potency [4] | Potency [10] | Potency [12] | outcome [15]

Cc1ccccc1S(=O)(=O)O
inactive: Potency [1] | Potency [2] | Potency [3] | Potency [4] | Potency [5] | Potency [6] | Potency [8] | Potency [10] | Potency [12] | Potency [14]

CN(C)C(=O)NC1(c2ccccc2)CCN(CC[C@@]2(c3ccc(F)c(F)c3)CN(C(=O)c3ccccc3)CCO2)CC1
inactive: Potency [20] | Potency [18] | Potency [2] | Potency [3] | Potency [4] | Potency [5] | Potency [6] | Potency [17] | Potency [8] | Potency [19] | Potency [9] | Potency [11] | Potency [12] | outcome [15] | Potency [14]

C=CC(=O)OCCOCCOCCOCCOC(=O)C=C
active: Potency [3] 24.5 µM and 27.1 µM | Potency [5] 34.8 µM | Potency [7] 54.4 µM
inactive: Potency [20] | Potency [2] | Potency [4] | Potency [8] | Potency [12]

C#C[C@]1(O)CC[C@H]2[C@@H]3CCc4cc(OC5CCCC5)ccc4[C@H]3CC[C@@]21C
inactive: Potency [1] | Potency [16] | Potency [2] | Potency [5] | Potency [6] | Potency [13] | outcome [15] | Potency [14]
active: Potency [10] 26.6 µM

CCCCCCc1ccc(-c2ccc(C#N)cc2)cc1
inactive: Potency [1] | Potency [2] | Potency [3] | Potency [4] | Potency [5] | Potency [6] | Potency [7] | Potency [17] | Potency [8] | Potency [19] | Potency [9] | Potency [11] | Potency [12] | Potency [14]

From PubChem BioAssay (Tox21)
